We go through 37 molecules from article PMC5540273 (PLoS ONE, 2017).
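Further: KINOMEscan kinase panel screen.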

In this test the test system is EPHA6. The following applies: concentration: 1 μM, replicates: in singlicate; n = 1.
Consider `Cc1ccc(C(=O)Nc2ccc(Nc3ccnc4cc(-c5nccs5)ccc34)cc2O)cc1.Cl` [GW494702], for which the “%Inh” value was determined as 15%. `CC(C)c1nc(-c2cccc(NS(=O)(=O)c3c(F)cccc3F)c2F)c(-c2ccnc(Nc3ccc(N4CCOCC4)nc3)n2)s1` [GSK2008607]: the “%Inh” value was found to be 94.7%.

For `Cl.c1ccc(-c2ccc3c(Nc4ccc5[nH]ccc5c4)ccnc3c2)nc1` [GW440138], the “%Inh” value is given as 54%.

Consider `Nc1ncc(-c2cccnc2)c2scc(-c3ccc4c(c3)CCN4C(=O)Cc3ccccc3)c12` [GSK683281], for which the “%Inh” value is 11%. `COc1cc(Nc2nccc(-c3c(-c4cccc(NC(=O)c5c(F)cccc5F)c4)nn4ccccc34)n2)cc(OC)c1OC` [GSK323521]: the “%Inh” value is reported as 3%. Consider `CCc1ccc(-c2ccc3c(c2)-c2c(cnn2C)S(=O)(=O)N3C)cc1`, for which the “%Inh” value amounted to 0%. Regarding `COC(=O)Nc1nc2cc(Oc3ccc(NC(=O)Nc4cc(C(F)(F)F)ccc4F)cn3)ccc2[nH]1.Cl.Cl` [GW681170], the “%Inh” value was found to be 91%. To `Cc1occc1-c1ncc(OC[C@@H](N)Cc2c[nH]c3ccccc23)cc1-c1ccc2[nH]nc(C)c2c1.O=C(O)C(F)(F)F` [GSK682037] belongs 49%; to `O=C(Nc1cccc(Oc2ccc3nc(NC(=O)C4CC4)cn3n2)c1)c1ccccc1C(F)(F)F`, 16%. Consider `CSc1cccc2c(-c3ccncn3)c(-c3ccc(F)cc3)nn12` [GW514786], for which the “%Inh” value is listed as 0%.

Regarding `COc1cc(Nc2ncc3c(C)nc(-c4cc5ccccc5[nH]4)n3n2)cc(OC)c1OC` [GW869516], the “%Inh” value is reported as 0%. Turning to `O=C(Nc1cccc(-c2nn3ccccc3c2-c2ccnc(Nc3cccc(C(F)(F)F)c3)n2)c1)c1c(F)cccc1F` [GSK292658], the “%Inh” value stood at 7%.

Turning to `CNC(=O)c1ccccc1Nc1nc(Nc2ccc(N3CCOCC3)cc2)ncc1Cl.Cl` [GSK1576028], the “%Inh” value is on record as 65%.

`Cl.c1ccc(-c2ccc3c(Nc4ccc5[nH]ncc5c4)ccnc3c2)nc1` [GW440137]: the “%Inh” value is given as 28%.

On to `Cl.Cl.NCC(NC(=O)c1cc(-c2ccccc2)c(-c2ccnc3[nH]ccc23)s1)c1ccccc1` (stereo not shown) [GSK1321561], for which the “%Inh” value amounted to 34%. As for `COc1cc2c(cc1OCCN1CCNCC1)ncc1c3ccc(C#N)cc3[nH]c21`, the “%Inh” value came to 0%. Take `CCn1c(-c2nonc2N)nc2c(C#CC(C)(C)O)ncc(OCCCCN)c21.O=C(O)C(F)(F)F.O=C(O)C(F)(F)F` [GSK507274]: the “%Inh” value was found to be 20%. As to `COc1cc(Nc2nccc(-c3c(-c4cccc(NC(=O)c5c(F)cccc5F)c4)nn4ncccc34)n2)cc(OC)c1OC` [GSK327238], the “%Inh” value is 49%.

For `COc1cc(Nc2nccc(N3CCC(NC(=O)Nc4cccc(C(C)=O)c4)C3)n2)cc(OC)c1OC` (stereo not shown) [GSK1379753], the “%Inh” value worked out at 8%. For `CN(C)S(=O)(=O)c1cc(-c2ccc3nccc(-c4cccc(S(N)(=O)=O)c4)c3c2)cnc1N` [GSK1669921], the “%Inh” value was 18%.

Take `COCCOCCOc1cc2ncc3c4ccc(C#N)cc4[nH]c3c2cc1OC`: the “%Inh” value is 25%. To `Nc1n[nH]c2cnc(-c3ccccc3)cc12` [SB-642124] belongs 6%; to `CN1CCN(CCCNc2nccc(-c3c(-c4ccc(F)cc4)nn4cc(C(F)(F)F)ccc34)n2)CC1` [GW621581], 8%; to `Nc1ncnc2c1nc(-c1ccccc1)n2-c1ccccc1` [SKF-97293], 28%.

On to `Cl.NC(=O)c1cccc(Nc2nccc(Nc3ccc(Oc4c(Cl)cccc4Cl)c(Cl)c3)n2)c1` [GW659009], for which the “%Inh” value came to 0%. For `Cc1ccc(F)c(C(=O)Nc2cccc(-c3nn4ccccc4c3-c3ccnc(Nc4cccc(F)c4)n3)c2)c1F` [GSK361061], the “%Inh” value stood at 32%. Then `COc1cccc(-c2ccc3c(NC(=O)C4CC4)n[nH]c3n2)c1` [SB-710903], with 23%; and `CC(=O)N1CCN(c2ccc(Nc3nccc(-c4sc(C(C)C)nc4-c4cccc(NS(=O)(=O)c5cccc(Cl)c5)c4)n3)cn2)CC1` [GSK1660437], with 32%. Take `C[C@@H]1CC[C@@H](C(=O)Nc2ccccc2)CN1c1cc(-c2ccc3c(N)n[nH]c3c2)nc(N)n1` [GSK2286062]: the “%Inh” value was 0%.

With `Clc1ccc(-c2nn3ncccc3c2-c2ccnc(Nc3ccc4c(c3)OCCO4)n2)cc1` [GW829116], the “%Inh” value is 34%.

As for `Cc1ccc(C(=O)N2CC[C@@H](O)C2)cc1-n1c(C)cc(OCc2ccc(F)cc2F)c(Br)c1=O`, the “%Inh” value is 0%. On to `CC(=O)Nc1nc2cnc(Nc3cc(NC(=O)c4cccc(C5(C#N)CC5)c4Cl)ccc3C)nc2s1`, for which the “%Inh” value is listed as 56%. Regarding `c1ccc(-c2cnc3nccnn23)cc1` [AH20685], the “%Inh” value is recorded as 0%.

For the molecule `CCn1c(-c2nonc2N)nc2c(C#CC(C)(C)O)nc(OC[C@H](N)c3ccccc3)cc21` [GSK943949], the “%Inh” value was found to be 0%. `Cl.Cl.NCC(C(=O)Nc1cc(Br)c(-c2ccnc3[nH]ccc23)s1)c1ccccc1` (stereo not shown) [GSK1269851]: the “%Inh” value is on record as 32%. For the molecule `COc1cccc(C2=C(Nc3ccc(Cl)c(C(=O)O)c3)C(=O)NC2=O)c1` [SB-390769], the “%Inh” value is recorded as 2%. On to `Cc1cccc(Nc2nc(N[C@H]3CCNC3)ncc2C(N)=O)c1.Cl` [GSK2197149], for which the “%Inh” value is given as 7%.
